In all, about 3,300 compounds went through this assay and about 35 (1%) were called active. Cut-off read from the data, not from the text of the source: active = inhibition above about 11%; inactive = the rest. These entries were drawn from the full list.
Molecular target: 1-phosphatidylinositol 4,5-bisphosphate phosphodiesterase beta-3 (Homo sapiens) (UniProt Q01970)
Assay: retest of human PLCB3 enzyme blockers – biochemical, fluorescence, purified enzyme, confirmation (AID 743261)
Conditions: purified PLC-beta3, fluorogenic substrate fluorescence; at 12.3 µM; active compounds read high

1-phosphatidylinositol 4,5-bisphosphate phosphodiesterase beta-3 (Homo sapiens), sequence (Q01970 whole entry, looked up): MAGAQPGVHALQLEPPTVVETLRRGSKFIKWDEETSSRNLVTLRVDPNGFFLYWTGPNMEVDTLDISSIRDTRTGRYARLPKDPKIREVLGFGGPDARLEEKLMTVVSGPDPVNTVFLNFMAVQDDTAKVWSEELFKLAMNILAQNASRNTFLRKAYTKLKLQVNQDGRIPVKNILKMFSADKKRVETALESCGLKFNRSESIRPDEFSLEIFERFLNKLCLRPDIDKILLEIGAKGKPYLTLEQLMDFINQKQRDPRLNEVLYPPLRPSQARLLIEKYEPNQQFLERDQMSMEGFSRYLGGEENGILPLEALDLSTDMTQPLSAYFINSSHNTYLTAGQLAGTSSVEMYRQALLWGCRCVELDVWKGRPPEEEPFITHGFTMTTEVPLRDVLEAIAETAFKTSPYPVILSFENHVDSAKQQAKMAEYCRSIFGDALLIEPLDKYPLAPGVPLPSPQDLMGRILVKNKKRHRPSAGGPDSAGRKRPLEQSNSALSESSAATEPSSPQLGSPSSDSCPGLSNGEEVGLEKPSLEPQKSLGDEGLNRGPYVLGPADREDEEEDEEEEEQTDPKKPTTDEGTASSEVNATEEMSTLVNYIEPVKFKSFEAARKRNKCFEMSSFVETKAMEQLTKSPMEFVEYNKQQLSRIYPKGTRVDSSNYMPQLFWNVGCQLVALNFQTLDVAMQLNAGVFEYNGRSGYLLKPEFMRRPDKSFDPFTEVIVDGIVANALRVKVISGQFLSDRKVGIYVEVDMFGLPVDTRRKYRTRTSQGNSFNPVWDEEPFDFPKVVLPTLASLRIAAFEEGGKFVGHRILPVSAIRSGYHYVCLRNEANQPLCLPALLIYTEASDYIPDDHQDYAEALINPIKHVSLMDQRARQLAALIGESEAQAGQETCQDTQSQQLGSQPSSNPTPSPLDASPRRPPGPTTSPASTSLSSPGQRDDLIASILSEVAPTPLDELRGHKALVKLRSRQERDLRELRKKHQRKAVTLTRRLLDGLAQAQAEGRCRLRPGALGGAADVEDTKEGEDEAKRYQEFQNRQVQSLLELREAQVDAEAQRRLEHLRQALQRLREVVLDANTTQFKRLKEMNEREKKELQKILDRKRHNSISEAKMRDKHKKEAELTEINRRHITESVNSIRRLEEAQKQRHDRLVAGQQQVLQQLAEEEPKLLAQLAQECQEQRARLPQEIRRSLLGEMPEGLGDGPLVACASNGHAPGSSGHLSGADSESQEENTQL

SMILES | inhibition
Cc1ccc(C(=O)Nc2ccc(C)c(S(=O)(=O)N(C)C)c2)s1 | -7.5% (inactive)
C=CCn1c(SCn2nnc3ccccc3c2=O)nnc1-c1ccc(Cl)cc1 | -0.45% (inactive)
O=C1N[C@@H](c2ccccc2)COC(=O)[C@H](Cc2ccc(F)cc2)C/C=C\C[C@@H]1CC(=O)N(CCO)Cc1ccccc1 | 0.87% (inactive)
CNC(=O)n1ccc(C(=O)N2CCCCC2)n1 | -1.25% (inactive)
COC(=O)C[C@@H]1CC[C@@H]2[C@H](COc3ccc(NC(=O)c4cccc(F)c4)cc3C(=O)N2C)O1 | 2.78% (inactive)
COCCNC(=O)C(c1ccc(O)cc1)N(C(=O)CCC(=O)Nc1nccs1)c1ccc(C)cc1 (stereo unspecified) | -0.24% (inactive)
C/C(CC(C)C)=N\Oc1nc(C)cc(C)n1 | -3.23% (inactive)
Cc1nc(Nc2ccccc2C)c2cnn(C)c2n1 | -0.91% (inactive)
COc1ccc(CCNC(=O)COC(=O)Cc2ccccc2F)cc1 | -2.27% (inactive)
CCc1c(Nc2ccccc2C)nc(N)[nH]c1=O | 1.95% (inactive)
CCC1S/C(=N/N=C/c2ccco2)NC1=O (stereo unspecified) | 3.39% (inactive)
C=CCOc1ccccc1/C=N/NC(=O)Cc1ccccc1 | -2.73% (inactive)
O=S1(=O)c2ccc(Br)cc2OC[C@H](Cc2ccccc2)N1Cc1cn(Cc2ccccc2)nn1 | 6.58% (inactive)
O=C(C(c1ccccc1)c1ccccc1)N1CCN(CC(O)COc2ccccc2)CC1 (stereo unspecified) | 3.79% (inactive)
S=c1[nH]nc(-c2cccnc2)n1/N=C/C(Cl)=C\c1ccccc1 | -5.69% (inactive)
CC1(C)CC(=O)C=C(NCCN2CCNCC2)C1 | -4.21% (inactive)
O=C(CSc1ccccc1)Nc1cccc(S(=O)(=O)N2CCOCC2)c1 | 4.18% (inactive)
CS(=O)(=O)N(Cc1ccc(Cl)cc1)c1ccc(C(=O)NCCSCc2ccco2)cc1 | 1.86% (inactive)
COc1cc(NC(=O)COC(=O)c2ccc([N+](=O)[O-])s2)cc(OC)c1OC | 2.2% (inactive)
O=S(=O)(c1ccc(F)cc1)N1CCN(C(=S)NC2CCCC2)CC1 | -3.43% (inactive)
O=C(CCNS(=O)(=O)c1ccc(Br)cc1)NCC1CCCO1 (stereo unspecified) | 1.04% (inactive)
Cc1ccc(-c2cn(S(=O)(=O)c3cccc([N+](=O)[O-])c3)nc2N)cc1 | -2.7% (inactive)
Cc1cccc(NC(=O)c2ccc3c(=O)n(CC4CCCO4)c(=S)[nH]c3c2)c1 (stereo unspecified) | 1.92% (inactive)
O=c1ccc2c(-c3ccccc3S(=O)(=O)O)c3ccc(O)c(O)c3oc-2c1O | 21% (active)
C=CCOc1ccc(Cl)cc1CNCCCN1CCOCC1 | 1.5% (inactive)
CC(C)Cn1cnc2c1c(=O)n(CC(O)c1ccccc1)c(=O)n2CC(C)C (stereo unspecified) | -3.57% (inactive)

Source: PubChem BioAssay AID743261 (The Scripps Research Institute Molecular Screening Center, 2014)
